Screens as filed in PubChem BioAssay.
ADAM10 inh = human ADAM10 inhibitors, primary screen, biochemical, QFRET, HTS; 370,000 tested, 0.62% active; Disintegrin and metalloproteinase domain-containing protein 10 (Homo sapiens), O14672; recombinant ADAM10, EDANS/DABCYL FRET peptide cleavage, 3 h; AID 720582, 2013; inhibition, % at 7 µM;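 active = inhibition above a per-campaign cutoff equal to the mean of compounds falling between control-based bounds plus 3 SD, cut at about 20% in these data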
proKLK7 act = proKLK7 zymogen activators, primary screen, biochemical, fluorescence intensity; AID 652039, 2013; purified proKLK7, EDANS-DABCYL substrate fluorescence; 100% is mature enzyme control, 0% vehicle; 370,000 tested, 0.9% active; Kallikrein-7 (Homo sapiens), P49862; activation, % at 7 µM;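 active = activation above the mean of all tested compounds plus 3 SD, computed per campaign excluding outliers beyond control limits, cut at about 13% in these data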
HGIII-sPLA2 inh = human group III sPLA2 inhibitors, primary screen, biochemical, QFRET, BODIPY PC-A2 liposome substrate; Group 3 secretory phospholipase A2 (Homo sapiens), Q9NZ20; 370,000 tested, 0.56% active; AID 743126, 2013; inhibition, % at 12.2 µM; QFRET BODIPY PC-A2 liposome hydrolysis, fluorescence;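 active = inhibition above mean plus 3 SD of compounds lying within the high and low control bounds, cut at about 19% in these data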
Target sequence (Q9NZ20 whole entry, looked up): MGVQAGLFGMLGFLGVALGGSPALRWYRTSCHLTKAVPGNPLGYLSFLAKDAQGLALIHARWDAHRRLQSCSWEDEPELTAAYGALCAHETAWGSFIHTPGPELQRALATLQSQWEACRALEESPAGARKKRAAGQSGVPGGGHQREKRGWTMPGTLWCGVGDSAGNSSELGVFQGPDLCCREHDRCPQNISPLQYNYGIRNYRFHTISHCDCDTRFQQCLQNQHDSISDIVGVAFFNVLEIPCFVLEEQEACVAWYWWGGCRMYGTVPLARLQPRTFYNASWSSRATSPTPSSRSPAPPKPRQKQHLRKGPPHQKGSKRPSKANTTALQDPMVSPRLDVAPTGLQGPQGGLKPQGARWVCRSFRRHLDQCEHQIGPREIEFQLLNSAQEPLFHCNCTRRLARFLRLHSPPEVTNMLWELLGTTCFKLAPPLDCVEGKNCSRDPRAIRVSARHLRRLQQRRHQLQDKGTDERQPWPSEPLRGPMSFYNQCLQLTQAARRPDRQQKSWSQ
NRP1-CendR mod = modulators of CendR peptide binding to NRP-1, primary screen, biochemical, fluorescence polarization, uHTS | Neuropilin-1 (Homo sapiens), O14786 | FAM-RPARPAR peptide binding to NRP-1 | inhibition, % at 25 µM | 360,000 tested, 0.85% active;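 active = inhibition or corrected inhibition above about 18%, plus a signal ratio from 0.5 to 1.5, limit read from the data, passing the limit was not always enough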
ADAM17 inh = ADAM17 inhibitors, primary screen, biochemical, QFRET | Disintegrin and metalloproteinase domain-containing protein 17 (Homo sapiens), P78536 | recombinant ADAM17, EDANS/DABCYL FRET peptide cleavage | inhibition, % at 6.95 µM | 370,000 tested, 0.83% active | AID 720648, 2013;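 active = inhibition above the mean of compounds lying between control limits plus 3 SD, set per campaign, cut at about 8.5% in these data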
Large screens that a line does not name were inactive; ! = a repeat was not active. Rows were chosen to be rich in hits. Some 3.4% of all compounds tested hit in one or more screens of this group.

COCCCNC(=O)Cn1cc2c(n1)CCCCC2	none
N#Cc1ccc(NCCCN2CCC(C(O)(c3ccccc3)c3ccccc3)CC2)cc1	none (no result: NRP1-CendR mod)
COc1cc2cc(Oc3ccc4ccc(=O)oc4c3)c(=O)oc2cc1OC(=O)/C=C/c1ccccc1	NRP1-CendR mod 27
COC(=O)C1CCCN(C(=O)C(Cc2ccc3c(c2)OCO3)NC(C)=O)C1 (stereo unspecified)	none (no result: NRP1-CendR mod)
COC[C@@H]1CCCN1c1cccc2c1S(=O)(=O)N(C1CC1)CC[C@@H](C)O2	none (no result: NRP1-CendR mod)
CCOC(=O)N[C@H](C(=O)N1CCC[C@H]1C(=O)NCCc1ccccc1Cl)c1ccccc1	none (no result: NRP1-CendR mod)
Cc1ccc(-n2c(Cc3cccs3)nnc2SCc2ccc([N+](=O)[O-])cc2)cc1	none (no result: NRP1-CendR mod)
O=C(c1cccc(NS(=O)(=O)c2cccc(F)c2)c1)N1CCCC1	NRP1-CendR mod 27
O=C(Nc1ccc(Br)c(C(F)(F)F)c1)[C@@H]1CC=C[C@@H]2CCN(CC3CC3)C(=O)[C@@H]21	none (no result: proKLK7 act, NRP1-CendR mod)
Cc1cccc(Nc2nc(N)c([N+](=O)[O-])c(N3CC(C)OC(C)C3)n2)c1 (stereo unspecified)	none
CNc1nnc(-c2ccc(N(C)C)cc2)s1	proKLK7 act 40
CCn1c(COc2ccc(C)cc2)nnc1SCC(=O)Nc1ccc(Oc2ccccc2)cc1	none (no result: NRP1-CendR mod)
COc1ccc(CC(=O)OCC(=O)NC2CC2)cc1	NRP1-CendR mod 24
O=C(NCc1ccc(C(=O)NCC2CCCO2)cc1)c1cccc(Br)c1 (stereo unspecified)	none (no result: NRP1-CendR mod)
Cc1ccc2c(c1)C(c1ccncc1)=NNC(c1ccccc1)=N2	none
Fc1ccc(Nc2nnc(-c3ccncc3)s2)cc1Cl	NRP1-CendR mod 35
C=CCn1c(SCCOc2ccccc2)nnc1C(C)NC(=O)c1ccccc1 (stereo unspecified)	none
Cc1cc(C)c(C#N)c(SCC(=O)Nc2cccc(S(=O)(=O)N3CCCC3)c2)n1	none
Nc1ccc2c(c1)C/C(=C/c1ccco1)C2=O	HGIII-sPLA2 inh 22
c1ccc(N=NC2=NN(c3ccccc3)CS2)cc1	HGIII-sPLA2 inh 29.5
CC(C)c1ccc(NS(=O)(=O)c2ccc(Cl)nc2)cc1	none
COc1cccc(CNC(=O)CCC2CCCN(C(=O)C3=CC(=O)CC(C)(C)O3)C2)c1 (stereo unspecified)	NRP1-CendR mod 37.6
CCN1C(=O)[C@@H]2[C@@H](c3ccc(-c4cc(C(C)=O)cs4)cc3)N3CCC[C@@]3(C(=O)OC)[C@@H]2C1=O	NRP1-CendR mod 24
Cc1ccc(NC(=S)N/C(=N/S(=O)(=O)c2ccccc2)c2ccccc2)cc1	NRP1-CendR mod 22!
CCOC(=O)C1=C(C)NC2=C(C(=O)c3ccccc32)C1c1cccnc1 (stereo unspecified)	NRP1-CendR mod 40
Cc1ccsc1CN(C(=O)c1ccccc1)C1CCS(=O)(=O)C1 (stereo unspecified)	NRP1-CendR mod 22
CC(OC(=O)c1ccco1)C(=O)Nc1nc(-c2ccccc2)cs1 (stereo unspecified)	NRP1-CendR mod 30
COc1ccc(C2C(C(=O)Nc3ccc(F)cc3)=C(C)Nc3nc(CCCO)nn32)cc1 (stereo unspecified)	NRP1-CendR mod 20
O=C(NC(c1ccccc1)c1ccc2ccccc2n1)C1CCN(Cc2ccc(Oc3ccccc3)cc2)CC1 (stereo unspecified)	NRP1-CendR mod 20
CCn1c(COc2cc(C)cc(C)c2)nnc1SCC(=O)N1CCN(c2ccccc2)CC1	none
CCN1CCN(C(c2cc3cccc(C)c3[nH]c2=O)c2nnnn2Cc2ccccc2)CC1 (stereo unspecified)	NRP1-CendR mod 38.9
CCn1c(COc2c(C)cccc2C)nnc1SCC(=O)N1CCN(c2ccccc2)CC1	NRP1-CendR mod 37
CCC(CC)N1CCN(CC2CC=CCC2)CC1 (stereo unspecified)	NRP1-CendR mod 23
CN(C)S(=O)(=O)c1cccc(C(=O)N/N=C\c2ccccc2[N+](=O)[O-])c1	none (no result: NRP1-CendR mod)
COc1ccc(OC)c(S(=O)(=O)N(C)CC(=O)Nc2ccc3c(c2)OCO3)c1	NRP1-CendR mod 32
O=C(Nc1ccccc1C(=O)N1CCOCC1)c1cc2ccccc2o1	NRP1-CendR mod 22
O=C(OCC12CC3CC(CC(C3)C1)C2)c1ccc(NCc2cc(O)ccc2O)cc1	HGIII-sPLA2 inh 29
COc1ccc(NC(=O)c2sc3nc(C)cc(C)c3c2N)c(OC)c1	none
CC(C)C(CO)N1CCN(Cc2ccccc2)CCC1=O (stereo unspecified)	NRP1-CendR mod 24
COc1ccc(-c2cc(N)n(S(=O)(=O)c3c(F)c(F)c(F)c(F)c3F)n2)cc1OC	NRP1-CendR mod 26
Clc1ccccc1-c1ccc2ncnc(NCc3ccc4c(c3)OCO4)c2c1	NRP1-CendR mod 22
CCCOc1c(Br)cc(C2C3=C(CCCC3=O)N(CC)C3=C2C(=O)CCC3)cc1OC	none
OCCN(CCO)c1cc2c3ccccc3ccc2c2ccccc12	NRP1-CendR mod 25
CCOC(=O)N1CCN(C(=O)c2ccc(CNS(=O)(=O)c3ccc(NC(C)=O)cc3)cc2)CC1	NRP1-CendR mod 23
C#CCOCCOCCOCCNc1nc(N2CCOCC2)nc(N2CCN(C(=O)[C@H](CCC(=O)O)n3cc(C(N)CO)nn3)CC2)n1 (stereo partly specified)	none (no result: proKLK7 act, NRP1-CendR mod)
O=C(Cn1c(NCCCCl)nc2ccccc21)c1ccccc1	NRP1-CendR mod 31
N#Cc1c(N2CCCC2)nc(N)c2c(N)nc(N3CCCC3)cc12	NRP1-CendR mod 32
CC1C(C#N)=C(SCC(N)=O)NC2=C1C(=O)CC(C)(C)C2 (stereo unspecified)	none
CCN1CCCCC(NC(=O)c2ccc(F)cc2)C1=O (stereo unspecified)	none (no result: NRP1-CendR mod)
CCOC(=O)C1CCN(C(=O)C(C)(C)NC(=O)Nc2ccc(OC)c(Cl)c2)CC1	none (no result: proKLK7 act, NRP1-CendR mod)
CC(C)c1ccc(CN(C(=O)c2cccs2)C2CCS(=O)(=O)C2)cc1 (stereo unspecified)	NRP1-CendR mod 18
c1cncc(-c2ccc3ncnc(NCc4ccc5c(c4)OCO5)c3c2)c1	none
Cc1cc(Oc2cccnc2)ccc1NC(=O)Cc1cn(C)c2ccccc12	none (no result: NRP1-CendR mod)
CCOC(=O)[C@]12CCCCC/C=C\1N(CCc1ccc(Cl)cc1)C(=O)[C@H]2CC(=O)NCCC(C)C	none (no result: NRP1-CendR mod)
C/C(=N\NC(=S)NCCc1ccccc1)c1cccs1	NRP1-CendR mod 28
CCOC(=O)N1CCN(C(=O)c2cc3n(n2)C(C(F)(F)F)CC(c2ccc4c(c2)OCO4)N3)CC1 (stereo unspecified)	NRP1-CendR mod 22
